Reference: PubChem BioAssay (NCI)
Compounds without any hit were thinned out: in the full panel of roughly 83,000, 20% have a hit.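 The test compound was applied at a single concentration to cells in 96-well plates for 48 hours, and percent growth was recorded.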 A number with no mark means an inactive call. The source made the active and inactive calls. Rule for the calls: active = growth percent below 10; inactive = the rest.

Test system: HL-60(TB) leukemia
Assay: NCI-60 one-dose screen, 48 h (100 = growth as untreated, 0 = no growth, -100 = all killed)
Conditions: 10 µM unless noted

For Nc1ccc2ccccc2c1-c1c(N)ccc2ccccc12, the growth was 2.94% (active).
With CCCCCCCCCCCC(=O)OC(C)C(=O)Nc1ccccc1 (stereo not drawn) the growth was 91.7%.
With N#Cc1c(NC(=O)c2ccccc2)sc2c1CCC(=O)C2 the growth was -2.62% (active).
